Assay outcomes from PubChem.
NOMO-1 viab: NOMO-1 AML cell viability reduction, primary screen, STK33 inhibitor project, CellTiter-Glo luminescence; AID 2330, 2010; actives 7.5% (n = 37,000); NOMO-1 AML viability, 72 h; inhibition, % (no concentration beside the values); in the data active = inhibition above about 80%
p53 PUMA act: mutant p53 pathway re-activators, primary screen, cell-based, SW480, luciferase, single point, HTS; actives 1.5% (n = 28,000); activation, % at 9.98 µM; AID 624151, 2012; SW480 PUMA-promoter luciferase, p53 mutant reactivation; in the data active = activation above about 52%
ID4 SMM: binders of human ID4 protein, primary screen, biochemical, small molecule microarray, single point | DNA-binding protein inhibitor ID-4 (Homo sapiens), P47928 | Flag-ID4 binding, fluorescence F/B | calls only | actives 1.2% (n = 31,000) | AID 624137, 2012; call rule not given here;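 also: a binder raises fluorescence above local background on the spot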
STK33 inh: STK33 kinase inhibitors, primary screen, biochemical, luminescence, ADP-Glo, MBP substrate; inhibition, % at 12.5 µM; actives 0.44% (n = 27,000); AID 2322, 2010; in the data active = inhibition above about 20%
Target sequence (Q9BYT3 whole entry, looked up): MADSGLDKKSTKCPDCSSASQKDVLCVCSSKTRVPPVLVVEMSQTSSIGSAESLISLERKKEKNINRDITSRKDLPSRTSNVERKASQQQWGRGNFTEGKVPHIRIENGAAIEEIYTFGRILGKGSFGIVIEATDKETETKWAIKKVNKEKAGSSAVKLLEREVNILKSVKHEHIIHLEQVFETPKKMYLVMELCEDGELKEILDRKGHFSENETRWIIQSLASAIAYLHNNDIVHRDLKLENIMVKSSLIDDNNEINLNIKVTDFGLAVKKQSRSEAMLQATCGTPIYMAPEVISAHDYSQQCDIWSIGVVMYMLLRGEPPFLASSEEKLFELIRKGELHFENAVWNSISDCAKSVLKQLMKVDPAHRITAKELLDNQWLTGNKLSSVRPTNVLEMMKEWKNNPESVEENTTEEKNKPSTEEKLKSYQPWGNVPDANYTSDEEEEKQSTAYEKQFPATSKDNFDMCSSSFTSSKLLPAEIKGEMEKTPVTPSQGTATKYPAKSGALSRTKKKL
Each line names hits and unclear results; the compound was inactive in the other large screens. This excerpt belongs to a sample that is enriched for hits.

C[C@@H]1CN([C@H](C)CO)C(=O)c2cccc(NC(=O)C3CC3)c2O[C@@H]1CN(C)Cc1ccc(Oc2ccccc2)cc1	none (no result: p53 PUMA act, ID4 SMM, STK33 inh)
CCOc1ccccc1CNc1nc2nc3c(c(=O)n2[nH]1)CCC3	none
O=C(O)c1ccc(NS(=O)(=O)c2cc3c4c(cccc4c2)C(=O)NC3=O)cc1	NOMO-1 viab 140 (no result: p53 PUMA act, ID4 SMM, STK33 inh)
CC(=O)C1C(=O)C2C3c4c[nH]c5cccc(c45)CC3C(C)(C)N2C1=O (stereo unspecified)	none
CCn1c(SCC(=O)Nc2c(C)cccc2C)nnc1-c1cnccn1	ID4 SMM active
COC(=O)COc1ccc(S(=O)(=O)NC2CCCCCC2)cc1	NOMO-1 viab 119.3
C[C@H](CO)N1C[C@H](C)[C@H](CN(C)Cc2ccc3c(c2)OCO3)Oc2ccc(NC(=O)Nc3ccc(F)cc3)cc2C1=O	NOMO-1 viab 89
C[C@H]1CN([C@@H](C)CO)C(=O)Cc2cc(NC(=O)CCC(F)(F)F)ccc2O[C@H]1CN(C)Cc1ccc(C(=O)Nc2ccccc2N)cc1	NOMO-1 viab 139 (no result: p53 PUMA act, ID4 SMM, STK33 inh)
C[C@H]1CN([C@@H](C)CO)C(=O)Cc2cc(NC(=O)CCC(F)(F)F)ccc2O[C@@H]1CN(C)Cc1ccc(C(=O)Nc2ccccc2N)cc1	none (no result: p53 PUMA act, ID4 SMM, STK33 inh)
Cc1ccc(NC(=O)COc2ccc(Cl)cc2)c([N+](=O)[O-])c1	p53 PUMA act 95.1
C[C@H](CO)N1C[C@H](C)[C@@H](CN(C)CC2CC2)Oc2ccc(NC(=O)Nc3ccc(C(F)(F)F)cc3)cc2CC1=O	none (no result: NOMO-1 viab, STK33 inh)
C[C@H](CO)N1C[C@H](C)[C@@H](CN(C)CC2CC2)Oc2c(NC(=O)NC3CCCCC3)cccc2C1=O	none (no result: ID4 SMM, STK33 inh)
CCN1/C(=C\C(=S)Nc2ccccc2)Sc2ccccc21	none (no result: p53 PUMA act, ID4 SMM, STK33 inh)
C[C@H](CO)N1C[C@H](C)[C@H](CN(C)C(=O)Nc2ccc(C(F)(F)F)cc2)Oc2c(NC(=O)Nc3cccc4ccccc34)cccc2C1=O	NOMO-1 viab 102, ID4 SMM active (no result: STK33 inh)
CCC(C)C(=O)c1c(O)cc2c(c1O)CC(CC=C(C)C)C(C)(C)O2 (stereo unspecified)	NOMO-1 viab 88
C[C@@H]1CN([C@@H](C)CO)C(=O)c2cccc(NC(=O)c3ccc(-c4nccs4)cc3)c2O[C@H]1CN(C)Cc1ccc(C(=O)Nc2ccccc2N)cc1	NOMO-1 viab 126.1 (no result: p53 PUMA act, ID4 SMM, STK33 inh)
COc1ccc(NC(=O)N(C)C[C@@H]2OCCCC[C@@H](C)Oc3ccc(NS(=O)(=O)c4ccc(OC)cc4)cc3C(=O)N([C@H](C)CO)C[C@@H]2C)cc1	none (no result: ID4 SMM)
CCc1ccccc1NC(=O)COc1ccc2c(=O)c(Oc3ccccc3Cl)coc2c1	none
O=C1C(SCCO)=C(SCCO)C(=O)c2ccccc21	NOMO-1 viab 114 (no result: ID4 SMM)
CCOC(=O)c1cc(-c2ccccc2)sc1NC(=S)Nc1cnn(CC)c1C(N)=O	none
C[C@@H]1CN([C@@H](C)CO)C(=O)Cc2cc(NS(=O)(=O)c3ccc(F)cc3)ccc2O[C@@H]1CN(C)Cc1ccc(Oc2ccccc2)cc1	NOMO-1 viab 122.2 (no result: p53 PUMA act, ID4 SMM)
CCc1ccc(OCC(=O)Nc2ccc(C)cc2[N+](=O)[O-])cc1	p53 PUMA act 66.2
CC1CCC/C=C2\C(=O)C=CC3OC(/C=C/C=C/C=C/C(=O)O)=C(C(=O)O1)C23 (stereo unspecified)	NOMO-1 viab 122 (no result: p53 PUMA act, ID4 SMM)
CCn1c(SCC(=O)Nc2ccccc2OC)nnc1-c1ccc(N)cc1	none
Cc1csc2sc(C=NCc3cccs3)c(C)c12	NOMO-1 viab 122 (no result: p53 PUMA act, ID4 SMM, STK33 inh)
C[C@@H]1CN([C@@H](C)CO)C(=O)Cc2cc(NS(=O)(=O)c3ccccc3)ccc2O[C@H]1CN(C)C(=O)NC1CCCCC1	none (no result: NOMO-1 viab, STK33 inh)
C[C@@H]1CCCCO[C@@H](CN(C)Cc2ccc(C(=O)Nc3ccccc3N)cc2)[C@@H](C)CN([C@H](C)CO)C(=O)c2cc(NS(=O)(=O)c3ccc(F)cc3)ccc2O1	NOMO-1 viab 141 (no result: p53 PUMA act, ID4 SMM, STK33 inh)
CC(C)(C)NS(=O)(=O)c1ccc(NC(=O)COc2ccc3ccccc3c2Br)cc1	none
C[C@H](CO)N1C[C@H](C)[C@H](CN(C)Cc2ccc(C(=O)Nc3ccccc3N)cc2)Oc2ccc(NC(=O)Nc3ccc(C(F)(F)F)cc3)cc2C1=O	none (no result: p53 PUMA act, ID4 SMM, STK33 inh)
COc1ccc(C(=O)N2c3ccccc3CCc3ccccc32)cc1	NOMO-1 viab 104 (no result: p53 PUMA act, ID4 SMM, STK33 inh)
COc1ccc(NC(=O)N(C)C[C@@H]2Oc3ccc(NC(=O)C4CCCCC4)cc3CC(=O)N([C@H](C)CO)C[C@@H]2C)cc1	none (no result: p53 PUMA act, ID4 SMM, STK33 inh)
CC(C)(C)c1ccc(SC(=O)c2ccc(OCC(F)(F)F)nc2)cc1	none (no result: p53 PUMA act, ID4 SMM, STK33 inh)
C[C@@H]1CN([C@@H](C)CO)C(=O)Cc2cc(NC(=O)C3CC3)ccc2O[C@H]1CN(C)Cc1ccc(C(F)(F)F)cc1	none (no result: NOMO-1 viab, STK33 inh)
